Drawing on PubChem BioAssay (Tox21), this text covers outcome and fluorescence, % of fluorescent control for 40 compounds.

The source made the active and inactive calls. Calls follow the shape of the dose curve; as a rule, active = well fitted curve in the direction sought with a large enough effect in the repeat runs; inconclusive = weak or mixed curves; inactive = flat fitted curve, though single readings scatter.
% is scaled to controls: 0 for no effect and ±100 for the full control effect.

This experiment is described as follows: qHTS assay to test for compound auto fluorescence at 460 nm (blue) in HepG2 cells (AID 720687). As to conditions: autofluorescence 405/460 nm, 1 h; series mostly up to 91.3 µM. The text has this:
U.S. Tox21 Program National Center for Advancing Translational Sciences [NCATS] NIH Chemical Genomics Center [NCGC] U.S. Environmental Protection Agency [EPA] National Institutes of Environmental Health Sciences [NIEHS] National Toxicology Program [NTP] U.S. Food and Drug Administration [FDA] Tox21 Assay Overview: Compound auto fluorescence often interferes with screening of the compound library against various biological targets and signaling pathways. Some of these compounds may have fluorophoric properties. Such properties may interfere with the assay outputs resulting in false positives and/or negatives. To decrease such complications and ensure the compound activities are relevant in terms of biological response, the Tox21 10K compound library was screened for auto fluorescence. From the fluorophores used as reporter signals in our screening assays, the auto fluorescence equivalencies of compounds against three fluorophores have been evaluated: Triamterene, Fluorescein and Rose Bengal sodium for blue, green and red fluorescence, respectively. The fluorescence intensities were measured using Excitation/Emission wavelengths at 405/460nm, 485/535nm and 540/590nm for blue, green and red labels, respectively. This assay includes the blue fluorescence data.
Tox21 Assay Protocol Summary: 2,000 HepG2 cells in 5 uL of culture medium (MEM containing 10% FBS) per well were dispensed into black wall/clear bottom 1536-well plates using a Multidrop Combi Dispenser (ThermoFisher Scientific, Waltham, MA). The assay plates were incubated overnight at 37 C to allow cell attachment to the well bottom, followed by the transfer of 23 nL compound or DMSO vehicle by a pintool work station (Kalypsys , San Diego, CA). After the assay plates were incubated for 1 hr at 37 C and 5% CO2, fluorescence intensities in the assay plates were measured by an Envision (PerkinElmer, Shelton, CT) plate reader using three labels for measuring blue, green and red fluorescence at […] 460, 535 and 590 nm respectively.
Background: Quantitative high-throughput screening tests each substance at several concentrations.
Regarding `Cc1ccc2ccccc2c1[N+](=O)[O-]`, the call was inactive.
As for `c1ccc(CCNc2nc(-c3ccccc3)cs2)cc1`, the outcome was inactive.
Consider `O=C(O)c1cccc(C(=O)O)c1C(=O)O`, for which the result was inactive.
As for `OCC(O)c1ccccc1` (stereo not given), the outcome was inactive.
In the case of `CCCCCCCCC(=O)OCC(C)OC(=O)CCCCCCCC` (stereo not given), the result was inactive.
For `CC(C)Oc1ccccc1O`, the outcome was inactive.
Same read-out and setting: under `CC(=O)Oc1cccc2c1C(=O)c1c(OC(C)=O)cc(C(=O)O)cc1C2=O` stands “inactive”.
Take `CC(=O)c1ccc(Cl)c(Cl)c1Cl`: the compound was classed as inactive.
`O=C(O)c1ccncc1`: the result was inactive.
Still for that read-out and setting: under `CCCCCCCCCCCCCCCCN` stands “inactive”; under `C(/C=C/C=C/Nc1ccccc1)=Nc1ccccc1`, “inactive”.
For the compound `CC(C)=CCC[C@H](C)CCO`, the call was inactive.
Regarding `Cc1c(Nc2ncccc2C(=O)O)cccc1C(F)(F)F`, the fluorescence, % of fluorescent control is 0.0693% [at 18.6 µM] (inactive).
Turning to `CC(C)(C(=O)O)c1ccc(C(O)CCCN2CCC(C(O)(c3ccccc3)c3ccccc3)CC2)cc1` (stereo not given), the call was inactive.
On to `C=Cc1ccc(C=C)cc1`, for which the compound was called inactive.
For `O=Cc1ccc(Cl)c([N+](=O)[O-])c1`, the result was inactive.
Take `Nc1ncnc2c1ncn2[C@@H]1O[C@H](CO)[C@@H](O)[C@H]1O`: the result was inactive.
Same read-out and setting: under `CCCc1ccc(OC)cc1` stands “inactive”.
With `CC(O)CN` (stereo not given), the result was inactive.
Same read-out and setting: under `C[C@@H](O)[C@H]1C(=O)N2C(C(=O)O)=C(S[C@@H]3CN[C@H](CNS(N)(=O)=O)C3)[C@H](C)[C@H]12` stands “inactive”; under `NC(=O)c1ccccc1C(N)=O`, “inactive”; under `Nc1ccc(C(=O)Oc2ccccc2)c(O)c1`, “inactive”.
As for `C/C(=C\C(C)CC(C)CC(C)C)C1CC(=O)OC1=O` (stereo not given), the compound was classed as inactive.
Turning to `FC(F)(Cl)C(F)(Cl)Cl`, the outcome was inactive.
In the case of `O=C(OCCCCCOC(=O)c1ccccc1)c1ccccc1`, the outcome was inactive.
In the case of `CCOc1ccccc1O`, the compound was called inactive.
The same measure, in the same setting: under `N#CCCCC(C#N)CCC#N` (stereo not given) stands “inactive”; under `CCCCCC1CCC(=O)O1` (stereo not given), “inactive”; under `CCCCOc1ccc(N)cc1`, “inactive”.
As for `Cc1cccc(C)c1NC(=O)CN1CCCC1`, the call was inactive.
For `CCCCCCCCCCCCSCCOCCO`, the compound was classed as inactive.
The same measure, in the same setting: under `CC(C)(O)C(=O)O` stands “inactive”; under `O=P(c1ccccc1)(c1ccccc1)c1ccccc1`, “inactive”; under `CCC(C)C1N=C(C)C(C)S1` (stereo not given), “inactive”.
With `O=Cc1ccc([N+](=O)[O-])cc1`, the compound was called inactive.
On to `CCc1ccc2c(c1)C(=O)c1ccccc1C2=O`, for which the outcome was inactive.
For the compound `FC1(F)C(F)(F)C(F)(F)C2(F)C(F)(C1(F)F)C(F)(F)C(F)(F)C1(F)C(F)(F)C(F)(F)C(F)(F)C(F)(F)C12F` (stereo not given), the result was inactive.
Regarding `CCOC(OCC)OCC`, the compound was called inactive.
For `O=C(Cl)c1cc(Cl)cc(Cl)c1`, the result was inactive.
The same measure, in the same setting: under `O=C1c2ccccc2C(=O)C1c1ccc2cc(S(=O)(=O)O)cc(S(=O)(=O)O)c2n1` stands “inactive”.
